# Source: the supplement of paper PMC8253809
# Several values for one entry are separate records, joined by “and”; a condition that tells them apart may be missing. Equal values may be shown once.
# What was measured:
# Assay in all cases: growth inhibition (% activity, log2 RLU normalised to DMSO / staurosporine); higher = more growth inhibition
# Details in all cases: 33 µM
# DIPGX29 = tested on: DIPGX29 (H3.3 K27M diffuse intrinsic pontine glioma line)
# In short: (§1)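 In triplicate, pHGG cell lines and H9-derived neural stem cells were treated for 7 days at 37 °C, 5% CO2 with approved drugs at a single final concentration of about 33 μM, added by pin tool. CellTiter-Glo luminescence, after log2 transformation, was normalised on each plate to % activity between solvent and positive control wells. Growth inhibition is reported as the median across replicates.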
# DIPGX37 = tested on: DIPGX37 (H3.3 K27M diffuse intrinsic pontine glioma line)
# In short: as §1
# DIPGX7 = tested on: DIPGX7 (H3.3 K27M diffuse intrinsic pontine glioma line)
# In short: as §1
# DIPGX9 = tested on: DIPGX9 (diffuse intrinsic pontine glioma line)
# In short: as §1
# HGGX39 = tested on: HGGX39 (paediatric high-grade glioma line)
# In short: as §1
# HGGX6 = tested on: HGGX6 (H3.3 G34R paediatric high-grade glioma line)
# In short: as §1
# HNSC = tested on: HNSC
# In short: as §1
# SUDIPGIV = tested on: SUDIPGIV (diffuse intrinsic pontine glioma line)
# In short: as §1
# SUDIPGVI = tested on: SUDIPGVI (diffuse intrinsic pontine glioma line)
# In short: as §1
# SUDIPGXIII = tested on: SUDIPGXIII (diffuse intrinsic pontine glioma line)
# In short: as §1
Compound,growth inhibition (DIPGX29),growth inhibition (DIPGX37),growth inhibition (DIPGX7),growth inhibition (DIPGX9),growth inhibition (HGGX39),growth inhibition (HGGX6),growth inhibition (HNSC),growth inhibition (SUDIPGIV),growth inhibition (SUDIPGVI),growth inhibition (SUDIPGXIII)
CN(C)c1cc(NC(=O)CNC(C)(C)C)c(O)c2c1CC1CC3C(N(C)C)C(=O)C(C(N)=O)=C(O)C3(O)C(=O)C1=C2O (configuration not stated),-2.13%,-0.102%,-0.656%,-1.41%,-1.33%,-2.33%,-2.93%,-2.9%,-1.89%,0.694%
CC(CN(C)C)CN1c2ccccc2CCc2ccccc21 (configuration not stated),-1.45%,-0.198%,-0.333%,-0.216%,4.41%,-2.56%,3.02%,1.48%,0.808%,-0.414%
O=C(C1CCCCC1)N1CC(=O)N2CCc3ccccc3C2C1 (configuration not stated),0.382%,3.23%,1.04%,1.99%,2.3%,0.441%,3.24%,-1.19%,3.33%,-0.635%
N#CC(c1ccc(Cl)cc1)c1c(Cl)cc(-n2ncc(=O)[nH]c2=O)cc1Cl (configuration not stated),-3.67%,-2.44%,-2.85%,-2.54%,-2.75%,-3.94%,-1.15%,-2.27%,-3.68%,0.254%
CN(c1nccc(=O)[nH]1)C1CCN(c2nc3ccccc3n2Cc2ccc(F)cc2)CC1,2.38%,2.96%,2.33%,1.85%,4.67%,3.86%,1.95%,0.631%,3.14%,-15%
CCn1cc(C(=O)O)c(=O)c2cc(F)c(N3CCNCC3)cc21,-0.303%,1.84%,0.79%,0.854%,3.3%,2.09%,3.22%,-0.867%,0.897%,3.56%
CC[C@@H]([C@H](C)O)n1ncn(-c2ccc(N3CCN(c4ccc(OC[C@@H]5CO[C@@](Cn6cncn6)(c6ccc(F)cc6F)C5)cc4)CC3)cc2)c1=O,-3.19%,-0.0907%,-0.181%,-2.09%,-0.245%,-1.15%,-2.54%,-2.62%,-1.64%,0.673%
CCN(CC)CC(=O)Nc1c(C)cccc1C,1.31%,0.211%,2.14%,1.09%,2.87%,0.583%,1.55%,0.232%,2.37%,1.3%
C[C@]12C=CC(=O)C=C1CC[C@@H]1[C@@H]2[C@@H](O)C[C@@]2(C)[C@H]1CC[C@]2(O)C(=O)CO,0.548%,0.082%,-0.697%,2.79%,1.22%,-0.621%,1.3%,-0.906%,1.51%,0.983%
OC(CCN1CCCCC1)(c1ccccc1)C1CC2C=CC1C2 (configuration not stated),-0.000402%,-2.1%,1.09%,-1.44%,-1.06%,-1.38%,0.31%,-2.82%,-4.33%,1%
OC(CNCC(O)C1CCc2cc(F)ccc2O1)C1CCc2cc(F)ccc2O1 (configuration not stated),4.79%,3.01%,2.85%,4%,4.24%,6.9%,2.72%,2.21%,-0.86%,2.62%
CC(c1cc2ccccc2s1)N(O)C(N)=O (configuration not stated),0.492%,-0.829%,0.715%,-0.313%,-0.313%,-1.42%,-0.145%,-2.98%,-1.81%,0.685%
CCN1CC(CCN2CCOCC2)C(c2ccccc2)(c2ccccc2)C1=O (configuration not stated),3.26%,4.12%,3.42%,1.56%,3.54%,3.39%,6.96%,3.42%,2.27%,-0.683%
CS(=O)(=O)CCNCc1ccc(-c2ccc3ncnc(Nc4ccc(OCc5cccc(F)c5)c(Cl)c4)c3c2)o1,6.23% and 13.7%,3.79% and 6.67%,8.64% and 16.6%,4.74% and 6.77%,7.08% and 12.7%,3.29% and 14.5%,,3.14% and -0.238%,-6.01% and 3.84%,0.448% and 1.79%
NCCCC(O)(P(=O)(O)O)P(=O)(O)O,-0.387%,-3.88%,0.704%,0.583%,-0.159%,-0.423%,1.02%,-0.208%,1.59%,0.669%
CC1CNc2c(cccc2S(=O)(=O)N[C@@H](CCCNC(=N)N)C(=O)N2CC[C@@H](C)C[C@@H]2C(=O)O)C1 (some centres not stated),0.0741%,1.59%,-1.49%,0.277%,-0.0474%,-1.28%,12.3%,1.8%,0.243%,-1.66%
CCOC(=O)C1=C(COCCN)NC(C)=C(C(=O)OC)C1c1ccccc1Cl (configuration not stated),15% and 3.31%,4.6% and -0.383%,5.13% and -0.147%,4.27% and -0.283%,6.07% and -2.96%,6.22% and 0.934%,,1.11% and -4.26%,3.83% and -2%,0.181% and 0.61%
NCC[C@H](O)C(=O)N[C@@H]1C[C@H](N)[C@@H](O[C@H]2O[C@H](CN)[C@@H](O)[C@H](O)[C@H]2O)[C@H](O)[C@H]1O[C@H]1O[C@H](CO)[C@@H](O)[C@H](N)[C@H]1O,-1.74% and 1.77%,-1.47% and 4.24%,-2.3% and 3.01%,-2.19% and 1.75%,-0.158% and 4.96%,-2.78% and 2.92%,-1.9% and 2.1%,-1.35% and 2.18%,-1.89% and 2.2%,-0.125% and 0.203%
CCN(CC)CC#CCOC(=O)C(O)(c1ccccc1)C1CCCCC1 (configuration not stated),7.11% and -0.14%,-0.636% and -1.02%,8.09% and 5.01%,1.99% and -2.12%,4.03% and -0.183%,1.74% and -0.191%,,3.76% and -2.81%,-0.8% and -5.89%,1.45% and 2.55%
NC(=O)c1ncn([C@@H]2O[C@H](CO)[C@@H](O)[C@H]2O)c1O,0.0608%,0.272%,-0.185%,-0.234%,1.1%,0.705%,1.34%,-0.809%,-1.05%,-0.893%
